Data on eight compounds can be found in PubChem BioAssay (NCI).

About 83,000 compounds went through this panel and 20% of them were active in at least one assay; those are over-represented in the sample as a whole.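 How to read the values: 0–100, growth inhibition (40 = 60% inhibited); 0, no net growth; -100 to 0, cell death (-40 = 40% of starting cells died; -100 = all dead).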 A number with no mark means an inactive call. The source made the active and inactive calls. The calls were made as follows: active = growth percent below 10; inactive = the rest.

Experiment in all cases: NCI-60 one-dose screen, 48 h (100 = growth as untreated, 0 = no growth, -100 = all killed)
Holding throughout (conditions): 10 µM unless noted

Assay [1] concerns NCI-H23 lung.
The subject of assay [2] is NCI-H226 lung.
The subject of assay [3] is NCI-H322M lung.
Assay [4] deals with HOP-62 NSCLC.
The test system of assay [5] is NCI-H460 lung.
Assay [6] deals with HOP-92 NSCLC.
The subject of assay [7] is NCI-H522 lung.
In assay [8] the test system is A549/ATCC NSCLC.
The test system of assay [9] is 786-0 renal.
The test system of assay [10] is DU-145 prostate.
Assay [11] relates to K-562 leukemia.
In assay [12] the test system is MALME-3M melanoma.
In assay [13] the test system is MDA-MB-231 breast.
Assay [14] relates to RXF 393 renal.
Assay [15] concerns SF-268 CNS.
In assay [16] the test system is SF-295 CNS.
Assay [17] relates to SF-539 CNS.
For assay [18], the system named is UACC-257 melanoma.

With `CN1CCN(c2ccc(Nc3ncc(Cl)c(NC[C@@H]4CCCO4)n3)cc2)CC1`, the growth was 15.8% in assay [1]; 8.99% (active) in assay [2]; 35.9% in [3]; 7.27% (active) in assay [4]; 13.2% in assay [5]; 3.21% (active) in assay [6]. For the same compound, the growth in assay [7] was 25.6%; in assay [8], 22.8%; in assay [9], 26%; in [10], 23%; in [11], 27.2%; in assay [12], 27.4%. Also, the growth was 17.8% in assay [13]; -31.7% (active) in [14]; 24.6% in assay [15]; 31.3% in assay [16]; -6.55% (active) in assay [17]; 44.7% in assay [18].

`Nc1ccn(C2OC(F)(CO)C(O)C2F)c(=O)n1` (centres undefined): the growth in [1] was 10.3%; in assay [2] it was 89.4%; in [3], 71.1%; in assay [4], 17.3%; in assay [5], 12.7%; in [6], 53.3%. Also, the growth in [7] was 32.8%; in assay [8] it was 21.8%; in assay [9] it was 10.9%; in assay [10], 24.6%; in [11], 69%; in assay [12] it was 57.4%. Moreover, the growth in assay [13] was 93.4%; in assay [14], 82.4%; in assay [15] it was 47.1%; in [16], 55.2%; in assay [17], 46.9%; in assay [18], 62.6%.

With `Cc1cc(Cc2cc(C)cc(C(C)(C)C)c2O)c(O)c(C(C)(C)C)c1`, the growth in assay [1] was 23.3%; in assay [2], 58.3%; in [3], 75.7%; in assay [4] it was 68.3%; in [5] it was 8.85% (active); in [6], 18.5%. The growth is 29.9% in assay [7]; 27.3% in [8]; 57% in [9]; 43.5% in [10]; 13% in assay [11]; 67.1% in assay [12]. Also, the growth was 57.2% in [13]; 40.9% in assay [14]; 49.2% in assay [15]; 6.54% (active) in [16]; 62.4% in [17]; 59.8% in assay [18].

Regarding `CS(=O)(=O)c1ccc(N/N=C/c2c(-c3ccc(S(C)(=O)=O)cc3)[nH]c3ccc(F)cc23)cc1`, the growth in [1] is 41.6%; in assay [2], 67.2%; in [3], 45%; in [4], 28.1%; in assay [5] it was 12.8%; in [6] it was 16.3%. Moreover, the growth in assay [7] was 27.6%; in assay [8], 44.7%; in assay [9], 15.9%; in assay [10] it was 39.9%; in assay [11], 10.5%; in assay [12] it was 10.7%. Further, the growth was 29.6% in [13]; -10.9% (active) in [14]; 39.3% in assay [15]; -52.8% (active) in [16]; -19.8% (active) in assay [17]; 14.1% in assay [18].

Consider `C=C1C(=O)O[C@H]2[C@H]1CC/C(Cn1cc(CNCCc3c[nH]c4ccccc34)nn1)=C\CC[C@@]1(C)O[C@@H]21`, for which the growth in [1] was 95%; in assay [2], 101%; in assay [3] it was 86.8%; in assay [4], 86.3%; in [5] it was 104%; in assay [6], 61.6%. Besides, the growth in assay [7] is 3.17% (active); in assay [8] it was 95.7%; in assay [9], 99.1%; in assay [10], 104%; in [11] it was 32%; in [12] it was 76%. Further, the growth in assay [13] is 92.4%; in [14] it was 85.4%; in assay [15] it was 95.8%; in assay [16], 102%; in [17] it was 81.1%; in [18], 77.4%.

For the compound `CC(=O)OCCc1ccccc1`, the growth in assay [1] was 86.9%; in [2], 108%; in assay [3] it was 103%; in assay [4] it was 78.1%; in assay [5], 110%; in assay [6], 85.7%. Further, the growth is 84.7% in assay [7]; 107% in [8]; 91.8% in [9]; 134% in assay [10]; 79.2% in assay [11]; 87.8% in assay [12]. The growth in assay [13] was 110%; in [14], 107%; in assay [15] it was 128%; in assay [16] it was 101%; in assay [17], 103%; in assay [18] it was 100%.

Turning to `CCN(CC)CCOC(=O)Nc1ccccc1Cl`, the growth is 105% in assay [1]; 88.1% in assay [2]; 92.7% in assay [3]; 102% in assay [4]; 104% in assay [5]; 82% in [6]. The growth in [7] was 68.9%; in [8], 98.7%; in assay [9], 92.1%; in [10], 107%; in [11], 94.8%; in assay [12] it was 95.7%. For the same compound, the growth is 115% in assay [13]; 117% in assay [14]; 102% in assay [15]; 104% in assay [16]; 102% in [17]; 105% in assay [18].

Take `c1ccc2c(c1)ncn2-c1nc2ccccc2n2c1nc1ccccc12`: the growth in assay [1] is 67.1%; in assay [2] it was 78.4%; in [3], 62.9%; in assay [4], 50.1%; in [5], 52.1%; in assay [6], 88.5%. For the same compound, the growth in [7] is 81.6%; in assay [8], 81.7%; in [9], 98.3%; in assay [10], 89%; in [11] it was 82.9%; in assay [12], 128%. Besides, the growth in assay [13] is 80.7%; in assay [14], 88.8%; in [15] it was 94.3%; in [16] it was 90.2%; in assay [17] it was 79.8%; in assay [18] it was 104%.
